# Source: PubChem BioAssay AID602261 (Sanford-Burnham Center for Chemical Genomics, 2012)
# Out of some 360,000 compounds screened, about 2,400 (0.67%) were called active. The sample holds actives, similar compounds and a random draw of the others, so the mix is not that of the screen. Values without a mark were called inactive.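 How the source made its calls: active means compounds whose normalised, plate-corrected inhibition of enzyme fluorescence in the single-dose primary screen is 50% or more; inactive means the rest.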
# Target: Fatty acid synthase (Homo sapiens) (UniProt P49327)
# Assay: inhibition of human FAS-TE enzyme activity – biochemical, fluorescence intensity, uHTS, primary screen (AID 602261);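 further: 0% = DMSO with enzyme and 100% = substrate without enzyme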
# Settings: recombinant FAS-TE, OMFH fluorogenic substrate, fluorescence endpoint; at 15 µM; active compounds read high
# Chain of Fatty acid synthase (Homo sapiens) (P49327 whole entry, looked up): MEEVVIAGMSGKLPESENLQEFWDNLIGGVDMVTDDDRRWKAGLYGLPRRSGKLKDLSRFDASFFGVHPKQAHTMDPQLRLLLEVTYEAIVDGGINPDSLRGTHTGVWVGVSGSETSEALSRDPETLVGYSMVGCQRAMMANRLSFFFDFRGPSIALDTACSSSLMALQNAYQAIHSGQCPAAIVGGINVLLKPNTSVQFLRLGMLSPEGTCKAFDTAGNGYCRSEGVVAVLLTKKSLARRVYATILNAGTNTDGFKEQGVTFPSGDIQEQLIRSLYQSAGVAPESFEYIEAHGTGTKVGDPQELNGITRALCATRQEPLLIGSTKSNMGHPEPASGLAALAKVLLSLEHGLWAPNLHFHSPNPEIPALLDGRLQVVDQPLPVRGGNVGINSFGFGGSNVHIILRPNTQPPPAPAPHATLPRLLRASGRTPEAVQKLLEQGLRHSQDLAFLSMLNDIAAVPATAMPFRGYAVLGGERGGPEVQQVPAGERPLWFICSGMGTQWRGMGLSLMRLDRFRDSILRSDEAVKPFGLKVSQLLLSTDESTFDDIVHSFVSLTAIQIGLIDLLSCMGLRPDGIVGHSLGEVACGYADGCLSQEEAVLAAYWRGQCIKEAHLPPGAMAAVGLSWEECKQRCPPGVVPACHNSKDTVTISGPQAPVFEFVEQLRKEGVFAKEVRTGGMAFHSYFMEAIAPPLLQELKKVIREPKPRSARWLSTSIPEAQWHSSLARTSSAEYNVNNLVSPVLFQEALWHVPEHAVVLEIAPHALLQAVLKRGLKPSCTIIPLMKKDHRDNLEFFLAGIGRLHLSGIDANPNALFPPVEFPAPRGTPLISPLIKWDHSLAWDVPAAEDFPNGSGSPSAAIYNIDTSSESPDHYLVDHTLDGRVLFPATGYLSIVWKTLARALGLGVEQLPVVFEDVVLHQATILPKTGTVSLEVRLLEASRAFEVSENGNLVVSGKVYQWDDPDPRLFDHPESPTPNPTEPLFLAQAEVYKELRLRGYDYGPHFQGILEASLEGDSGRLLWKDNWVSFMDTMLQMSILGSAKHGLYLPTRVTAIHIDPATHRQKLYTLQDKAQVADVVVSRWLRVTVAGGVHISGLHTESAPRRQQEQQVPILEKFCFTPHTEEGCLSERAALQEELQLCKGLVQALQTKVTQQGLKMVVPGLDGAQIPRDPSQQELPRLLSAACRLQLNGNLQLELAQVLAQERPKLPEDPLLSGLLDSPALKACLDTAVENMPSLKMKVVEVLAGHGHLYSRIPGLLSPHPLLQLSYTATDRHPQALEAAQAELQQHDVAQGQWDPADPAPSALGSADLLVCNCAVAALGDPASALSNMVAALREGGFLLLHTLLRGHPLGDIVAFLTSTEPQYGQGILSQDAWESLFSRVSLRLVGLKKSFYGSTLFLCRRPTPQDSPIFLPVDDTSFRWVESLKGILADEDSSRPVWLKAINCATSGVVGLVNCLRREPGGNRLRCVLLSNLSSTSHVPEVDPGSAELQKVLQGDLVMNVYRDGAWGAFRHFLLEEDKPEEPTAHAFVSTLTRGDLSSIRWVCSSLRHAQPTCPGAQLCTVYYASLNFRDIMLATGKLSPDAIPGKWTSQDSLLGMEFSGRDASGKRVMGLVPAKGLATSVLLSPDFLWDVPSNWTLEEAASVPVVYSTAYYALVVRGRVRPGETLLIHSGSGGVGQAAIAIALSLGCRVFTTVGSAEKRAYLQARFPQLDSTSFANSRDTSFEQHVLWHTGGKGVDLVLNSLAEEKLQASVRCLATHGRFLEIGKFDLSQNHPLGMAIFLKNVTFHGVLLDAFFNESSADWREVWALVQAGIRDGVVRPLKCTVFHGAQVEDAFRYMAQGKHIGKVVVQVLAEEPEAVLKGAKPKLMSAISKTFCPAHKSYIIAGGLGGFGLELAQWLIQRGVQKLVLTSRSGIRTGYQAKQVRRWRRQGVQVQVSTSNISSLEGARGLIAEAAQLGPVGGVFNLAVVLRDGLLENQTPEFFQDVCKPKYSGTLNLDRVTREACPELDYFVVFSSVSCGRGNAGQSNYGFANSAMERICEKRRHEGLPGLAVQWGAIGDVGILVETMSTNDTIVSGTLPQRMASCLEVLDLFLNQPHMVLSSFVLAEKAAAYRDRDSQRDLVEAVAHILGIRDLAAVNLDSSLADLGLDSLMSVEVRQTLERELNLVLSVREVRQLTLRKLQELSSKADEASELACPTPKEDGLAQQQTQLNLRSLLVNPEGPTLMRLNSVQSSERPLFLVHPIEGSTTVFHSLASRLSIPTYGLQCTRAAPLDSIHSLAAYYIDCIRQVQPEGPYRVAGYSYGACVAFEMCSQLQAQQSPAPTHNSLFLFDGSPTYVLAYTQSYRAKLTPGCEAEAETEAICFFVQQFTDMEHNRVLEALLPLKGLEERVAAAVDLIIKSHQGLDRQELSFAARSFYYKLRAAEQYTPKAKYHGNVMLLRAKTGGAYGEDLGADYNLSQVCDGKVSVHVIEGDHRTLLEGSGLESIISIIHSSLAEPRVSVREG
row,SMILES,inhibition
1,O=C(Nc1ccc(S(=O)(=O)N2CCOCC2)cc1)C1CCN(S(=O)(=O)c2ccc(Cl)cc2)CC1,28.3%
2,O=C1[C@H]2[C@@H](c3ccc(C(F)(F)F)cc3)N[C@]3(CCCN(Cc4ccc(Cl)cc4)C3=O)[C@H]2C(=O)N1Cc1ccccc1,41.2%
3,CCCCOc1ccc(C(=O)N/C(=C/C=C/c2ccccc2)C(=O)N2CCOCC2)cc1,4.3%
4,Cc1noc(C)c1NC(=O)Nc1ccc2c(c1)C(=O)N([C@H](C)CO)C[C@H](C)[C@@H](CN(C)C(=O)Nc1ccccc1)O2,-5.3%
5,O=C(Nc1ccc(S(=O)(=O)N2CCCCCC2)cc1)c1c(F)cccc1F,12%
6,O=C(N/N=C/c1cc([N+](=O)[O-])ccc1O)/C(=C\c1cccs1)NC(=O)c1ccccc1,56.5% (active)
7,CCN1C(=O)[C@H]2[C@@H](c3ccc(SC4CCCCC4)c(OC)c3)N[C@@](Cc3ccccc3)(C(=O)OC)[C@H]2C1=O,63.1% (active)
8,CCc1nnc(NS(=O)(=O)c2ccc(NC(=O)c3cccc(OC(F)(F)C(F)F)c3)cc2)s1,15.6%
9,O=C(N=C1SC2CS(=O)(=O)CC2N1c1ccccc1)c1ccccc1 (centres undefined),8.4%
10,Cc1ccc(S(=O)(=O)NCC(=O)N(CC(=O)NCC2CCCO2)c2cccc(F)c2)cc1 (centres undefined),-4.4%
11,Cc1ccccc1-n1c(SCC(=O)Nc2cccc3ccccc23)nc(O)cc1=O,-5.5%
12,O=C(O)c1ccccc1-c1ccccc1C(=O)Nc1ccccc1Br,-0.4%
13,Cc1ccc(N2C(=O)C3C(c4ccccc4)(C2=O)C3(c2ccccc2)c2ccccc2)cc1 (centres undefined),80.8% (active)
14,COc1ccc(NS(=O)(=O)c2cc(NC(=O)c3ccc(S(=O)(=O)N(C)C)cc3)ccc2N2CCOCC2)cc1,88.6% (active)
15,Cc1ccc(C(=O)N/C(=C/c2cccs2)C(=O)N2CCCCC2)cc1,-8.4%
16,COC(=O)c1cccc(N2C(=O)C3C4C=CC(CC4)C3C2=O)c1 (centres undefined),-6.4%
17,O=S(=O)(NCCCCCCNS(=O)(=O)c1c(F)cccc1F)c1ccc2c(c1)OCCO2,3.8%
18,CCCCNC(=O)OC1CC2CC1[C@H]1CCCCN1C2=O (some centres undefined),-13%
19,CCCCNC(=O)CCn1c(=O)c2ccccc2n(Cc2cc(C)ccc2C)c1=O,-13.3%
20,COC(=O)c1cc(C(=O)NC(C)C2CC3CCC2C3)cc([N+](=O)[O-])c1 (centres undefined),50.5% (active)
21,CN(C)C(CNC(=O)Cc1ccc([N+](=O)[O-])cc1)c1ccccc1 (centres undefined),3.9%
22,COc1cc(OC)cc(C(=O)NC2CCN(C(=O)N3c4ccccc4Sc4ccccc43)CC2)c1,38.7%
23,COC(=O)c1c(NC(=O)CN2CCN(S(=O)(=O)c3ccccc3[N+](=O)[O-])CC2)sc2c1CCC(C)C2 (centres undefined),38.1%
24,S=c1[nH]c2ccccc2c2ccccc12,-0.9%
25,Cc1ccc(NC(=O)/C(=C\c2ccccc2)NC(=O)c2ccco2)cc1,0%

row,SMILES,inhibition
1,COCCn1c(SCC(=O)Nc2cc(Cl)ccc2OC)nc2c(c1=O)SC(C)C2 (centres undefined),20.2%
2,COc1cc(C2C(C(=O)c3cccs3)=C(O)C(=O)N2CCN2CCOCC2)ccc1OCCC(C)C (centres undefined),0.8%
3,COCCN1C2=C(COC(C)(C)C2)C(=S)NC1c1ccccc1 (centres undefined),-8.2%
4,CC(C)Oc1ccc(Cc2n[nH]c(=S)n2Cc2ccccc2)cc1Cl,57% (active)
5,C/C(=N/NC(=O)CC(=O)N/N=C(\C)c1ccc([N+](=O)[O-])cc1)c1ccc([N+](=O)[O-])cc1,36%
6,COc1ccc(OC)c(NC(=O)c2cc(-c3cc(F)ccc3OCC3CCCO3)n[nH]2)c1 (centres undefined),22.4%
7,CCCCOC(=O)NCN1C(=O)C2C3C=CC(C3)C2C1=O (centres undefined),-2.4%
8,CSc1n[nH]c(=S)n1N,-4.3%
9,O=C(NCc1ccccc1)C1CCCN(c2nc3ccsc3c(=O)s2)C1 (centres undefined),-1.5%
10,C#CCN(C[C@@H]1[C@@H](OC(=O)NC2CC2)[C@@H](OC(=O)NC2CC2)Cn2c(=O)ccc(=O)n21)S(=O)(=O)c1ccc(C)cc1,-8%
11,C/C(=N\Nc1nc(N2CCOCC2)nc(N2CCOCC2)n1)c1ccc([N+](=O)[O-])cc1,57.8% (active)
12,Cc1c(Cl)c([N+](=O)[O-])nn1Cc1ccc(C(=O)N/N=C\c2cc(Cl)ccc2O)o1,36.1%
13,Cc1cccc(Nc2nc3c(S(=O)(=O)c4ccccc4)nnn3c3ccccc23)c1C,-3.1%
14,CCC(C)NC(=O)C1CCCN(C(=O)NC2CCCCC2)C1 (centres undefined),-6.1%
15,O=C(NCC(O)c1ccc([N+](=O)[O-])cc1)C1CCCCC1 (centres undefined),-3.9%
16,O=C(/C=C/c1cccc([N+](=O)[O-])c1)NCCSCc1ccco1,55.4% (active)
17,Cc1ccc2c(c1)C(O)(CC(=O)c1cccc(-n3cccc3)c1)C(=O)N2 (centres undefined),2.6%
18,O=C(c1cccc(Cl)c1)N1CCN(Cc2ccccc2)CC1,-4.7%
19,COc1ccc(NC2=CC(=S)NC(C)(C)C2)cc1,-11%
20,COc1cc(-c2noc(C3CCCN(S(=O)(=O)c4cccc(Cl)c4)C3)n2)cc(OC)c1OC (centres undefined),50.7% (active)
21,CC(C)C(=O)Nc1cccc(NC(=O)c2ccc([N+](=O)[O-])cc2Cl)c1,-13.2%
22,CSc1ccccc1NC(=O)c1cnc2sc(C)cn2c1=O,4.9%
23,COC(=O)CCC(=O)N1CCCC(CO)(Cc2ccccc2)C1 (centres undefined),-5.2%
24,CCOC(=O)CN1C(=O)C(=O)c2cc(C)ccc21,-7%
25,CCn1c(SCC(=O)Nc2cccc(F)c2)nnc1-c1cc2cc(Br)ccc2o1,-5.5%

row,SMILES,inhibition
1,CCCn1cc(S(=O)(=O)c2ccc(C)cc2)c(=O)c2cc(OCC)ccc21,9.4%
2,COc1ccc(CCCNC(=O)C2Cc3c(-c4cccc(C(N)=O)c4)ccnc3O2)cc1 (centres undefined),1.7%
3,CC(C)CN(C(=O)CSc1ncnc2sccc12)C1CCS(=O)(=O)C1 (centres undefined),-7.9%
4,O=C(Nc1cccc(S(=O)(=O)N2CCOCC2)c1)C12CC3CC(CC(C3)C1)C2,9.3%
5,Cc1ccc(NC(=O)c2nc[nH]c2C(=O)N[C@@H](CCCCNC(=O)OC(C)(C)C)C(=O)OC(C)(C)C)cc1,75.3% (active)
6,O=C(NCc1ccco1)c1ccc([N+](=O)[O-])cc1Cl,5.6%
7,CC1(C)O[C@@H]2[C@H](O1)[C@@H](COS(=O)(=O)O)O[C@H]2n1ccc(=O)[nH]c1=O,-13.4%
8,COc1ccc2nc(Nc3nc4cc5c(cc4s3)OCCO5)sc2c1,66.6% (active)
9,NS(=O)(=O)c1cccc(NC(=O)COC(=O)c2cc([N+](=O)[O-])ccc2N2CCCC2)c1,26.9%
10,COc1ccc(-c2ccc(OC(=O)NC3CCS(=O)(=O)C3)cc2)cc1 (centres undefined),-3.8%
11,Cc1ccc(C(=O)N/C(=C\c2cn(C)c3ccccc23)C(=O)N2CCN(C)CC2)cc1,-5%
12,Cc1noc(C)c1C(=O)NC(C)c1ccc2c(c1)OCO2 (centres undefined),-5.5%
13,CCOc1ccccc1N(CC(=O)NC1CCCCC1)C(=O)CCCC(=O)Nc1ccccn1,-7.1%
14,CC(C)C[C@H](NC(=O)NCCc1ccc(Cl)cc1)C(=O)O,-6.2%
15,COc1ccc([N+](=O)[O-])cc1NC(=O)COC(=O)/C=C/c1ccco1,71.2% (active)
16,CCC1CCC/C1=N\NC(=O)c1ccc(Cl)cc1 (centres undefined),-4.6%
17,O=S1(=O)CC(N2CCC(Cc3ccccc3)CC2)CN1Cc1ccccc1 (centres undefined),6.6%
18,Cc1sc2nc(-c3ccccc3F)oc(=O)c2c1C,54.7% (active)
19,Cc1cccc(N(CC(=O)N2CCCC2)S(C)(=O)=O)c1C,-4.4%
20,COc1ccc(-c2nnc(SC(C)C(=O)NC3CC3)o2)cc1 (centres undefined),-5.6%
21,CCCCOC(=O)CNc1nnc(SCC(=O)OCC)[nH]c1=O,50.2% (active)
22,COc1ccc(-c2cc(NC=O)c3ncc(-c4ccccc4)n3c2)cc1OC,28.3%
23,CCOc1ccc(Br)cc1S(=O)(=O)Nc1ccc(C(=O)OC(C)C(=O)N(C)c2ccccc2)cc1 (centres undefined),53.8% (active)
24,O=[N+]([O-])c1ccc(NS(=O)(=O)c2ccccc2)c(Cl)c1,-7%
